Measured values as given in PubChem BioAssay AID1159580 (chemical genetic matrix, 2015).
Out of some 5,500 compounds screened, about 2,000 (36%) were called active. About 18% were inconclusive and are not listed. Cut-off read from the data, not from the text of the source: active = normalized growth mostly below about 0.91 (no sharp cut-off); inconclusive = no clear call, values can overlap the other calls; inactive = mostly above about 0.92. Some of the results follow.

Test: chemical genetic growth profiling, strain panel (AID 1159580);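 note: tested at 20 µM; growth read once vehicle control cultures reached saturation at 30 °C; 1 = growth at the plate median or of vehicle wells; lower values mean less growth of the strain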
Conditions: S. cerevisiae deletion strains, growth OD

Measured: normalized growth

NC1(C(=O)O)CCc2cc(C(=O)O)ccc21 (stereo not drawn)
inactive: locus YAL040C, strain CLN3, stronger effect = lower value 0.959 | locus YER002W, strain NOP16, stronger effect = lower value 0.997 | locus YGR078C, strain PAC10, stronger effect = lower value 1.01 | locus YNL128W, strain TEP1, stronger effect = lower value 0.997 | locus YNL175C, strain NOP13, stronger effect = lower value 0.988 | locus YNL197C, strain WHI3, stronger effect = lower value 0.998 | locus YNL224C, strain SQS1, stronger effect = lower value 1.01 | locus YOR083W, strain WHI5 (second series), stronger effect = lower value 0.993
